Compounds with a hit are over-represented: about 3.5% of the library has one in this group of screens.
mHTT CaM bind – inhibitors of human mutant huntingtin-calmodulin interaction. P42858. AlphaScreen His-mHTT/GST-CaM binding, luminescence. inhibition, % at 15 µM. actives 3.6% (n = 190,000). AID 1671202;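 note: 0% = both proteins with DMSO and 100% = one protein alone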
Pf apPOL block – Pf-apPOL DNA polymerase inhibition | AID 1794808 | inhibition, % at 10 µM | actives 0.25% (n = 210,000) | Recombinant Pf-apPOL, molecular beacon fluorescence, 1.5 h
* hit, by the source's call; ! = repeats disagree. Cut-off read from the data, not from the text of the source: active = inhibition above about 50%; inactive = the rest.

What do the screens show for `Cc1ccc(C(=O)Nc2c3c(nn2-c2ccc(C)cc2C)CSC3)cc1`?
mHTT CaM bind: 32; Pf apPOL block: -8

Results for COc1c(C(=O)N2CCN(c3ccccc3F)CC2)sc2cccc(F)c12 ?
mHTT CaM bind: 13; Pf apPOL block: 1

How did CCOc1ccc(N(CC(=O)Nc2ccccc2OCC)S(C)(=O)=O)cc1 do in these assays?
mHTT CaM bind: 15; Pf apPOL block: -2

What do the screens show for `Cc1ccc(C2=NN(C(=O)CN(C)C(=O)C(C)C)C(c3ccc(F)cc3)C2)cc1C` (stereo unspecified)?
mHTT CaM bind: 98*; Pf apPOL block: 3

What do the screens show for `O=C(CSc1n[nH]c(-c2ccco2)n1)N1CCOCC1`?
mHTT CaM bind: 2; Pf apPOL block: 9

How did CC(=O)N1CCc2sc(S(=O)(=O)N3CCN(c4ccc(C)cc4)CC3)cc2C1 do in these assays?
mHTT CaM bind: 9; Pf apPOL block: -4

Results for O=C(c1ccco1)N1CCN(C2=NN=C(c3cccs3)CS2)CC1 ?
mHTT CaM bind: 96*; Pf apPOL block: 50*

What do the screens show for `CCOC(=O)CSC(Nc1ccccc1C(F)(F)F)=C(C#N)C(=O)OCC`?
Pf apPOL block: -7

How did Cc1ccc(-c2nc(C(=O)NCCc3ccccc3)cs2)n1C do in these assays?
mHTT CaM bind: 99*; Pf apPOL block: 1

What do the screens show for `Cc1ccc(C2CC(C(F)(F)F)n3nc(C(=O)N4CCN(c5ccccc5)CC4)cc3N2)cc1` (stereo unspecified)?
mHTT CaM bind: 90*; Pf apPOL block: -11

How did Cc1ccc(-n2nc3c(c2NC(=O)COc2ccc(Cl)cc2)CSC3)c(C)c1 do in these assays?
mHTT CaM bind: -2; Pf apPOL block: -5

Results for CC(=CC(=O)O)C(=O)NCCc1ccccc1 ?
mHTT CaM bind: 2; Pf apPOL block: -6

How did COc1ccc(CNC2CCCC2)cc1Br do in these assays?
mHTT CaM bind: 0; Pf apPOL block: -7

Results for COc1ccc(Cc2nnc(NC(=O)Nc3cccs3)o2)cc1 ?
mHTT CaM bind: 54*; Pf apPOL block: -1

What do the screens show for `O=C(c1nnn(-c2ccccc2F)c1-c1ccccn1)N1CCN(c2ncccn2)CC1`?
mHTT CaM bind: 0; Pf apPOL block: -5

What do the screens show for `CNc1ccc(Cl)c2c1C(=O)c1ccccc1C2=O`?
mHTT CaM bind: 77*; Pf apPOL block: 33

What do the screens show for `NC(=O)c1c(NC(=O)c2ccc(-c3ccccc3[N+](=O)[O-])o2)sc2c1CCCC2`?
mHTT CaM bind: 17; Pf apPOL block: -6

What do the screens show for `CC(C)C(C(=O)Nc1cccc(C(F)(F)F)c1)N1C(=O)c2ccccc2C1=O` (stereo unspecified)?
mHTT CaM bind: 0; Pf apPOL block: -1

How did CN(Cc1ccccc1)C(=O)C1CCN(c2cn[nH]c(=O)c2)CC1 do in these assays?
mHTT CaM bind: 0; Pf apPOL block: -2

Results for COc1ccc(C2c3cc(OC)c(OC)cc3CC(=O)N2c2ccccc2)cc1 (stereo unspecified) ?
mHTT CaM bind: 34; Pf apPOL block: -1

How did COc1cc(C(=O)NCC2COC3(CCCC3)O2)cc(OC)c1OC (stereo unspecified) do in these assays?
mHTT CaM bind: -4; Pf apPOL block: -2

How did CCNC(=O)C1Cc2ccc(OC)cc2N2CCN(c3ccc(C)cc3)CC12 (stereo unspecified) do in these assays?
mHTT CaM bind: 64*; Pf apPOL block: 1

Results for COc1ccc(OC)c(NC(=O)c2cc(-c3cccs3)nc3ccccc23)c1 ?
mHTT CaM bind: 3; Pf apPOL block: 4

How did CC(C)CN1CCc2nc(N3CCOCC3)nc(Oc3ccccc3F)c2C1 do in these assays?
mHTT CaM bind: 22; Pf apPOL block: 0

Results for O=C(NC1CCCCC1)c1ccc(S(=O)(=O)N2CCCC2)cc1 ?
mHTT CaM bind: 1; Pf apPOL block: -4

Results for CCOc1ccc(C(=O)N2CCc3c(c(C(=O)NCc4ccc(F)cc4)nn3C)C2)cc1 ?
mHTT CaM bind: -9; Pf apPOL block: -10

How did O=[N+]([O-])C1=C(Nc2ccc(Cl)c(Cl)c2)CS(=O)(=O)C1 do in these assays?
mHTT CaM bind: 75*; Pf apPOL block: -3

What do the screens show for `O=C(CCC1CCCN(c2cc(NC3CC3)ncn2)C1)NCCc1ccncc1` (stereo unspecified)?
mHTT CaM bind: -4; Pf apPOL block: -3

Results for CCC(=O)Nc1nonc1-c1noc(CC)n1 ?
mHTT CaM bind: -2

How did Cc1ccc(C(=O)Nc2cccc3c2CCCC3)c(Cl)c1 do in these assays?
mHTT CaM bind: -5; Pf apPOL block: -14

Results for C=CCC1NC2(CCCC2)Cc2cc(OC)c(OC)cc21 (stereo unspecified) ?
mHTT CaM bind: -5; Pf apPOL block: 2

Results for CN1CCc2cc(C(CNS(=O)(=O)c3ccc(Cl)s3)N3CCOCC3)ccc21 (stereo unspecified) ?
mHTT CaM bind: 99*; Pf apPOL block: -12

Results for COc1ccc(-c2ccc(CN3C(CC(C)C)C(=O)N(Cc4cn(Cc5ccco5)nn4)CCS3(=O)=O)cc2)cc1OC (stereo unspecified) ?
mHTT CaM bind: 30; Pf apPOL block: -2

How did CCCC1c2cccn2CCN1C(=O)Nc1cccc(F)c1 (stereo unspecified) do in these assays?
mHTT CaM bind: 26; Pf apPOL block: -13

What do the screens show for `O=C(c1cccc(Cl)c1)N1CCC(=O)N([C@H](COCc2ccccc2)Cc2ccccc2)CC1`?
mHTT CaM bind: 66*; Pf apPOL block: -4

How did CC(=O)N(C)Cc1nn(-c2ccccc2)c2c1CN(Cc1ccccc1F)CC2 do in these assays?
mHTT CaM bind: 68*; Pf apPOL block: -10

How did Cc1[nH]c2ccccc2c1C(C[N+](=O)[O-])c1ccc(F)cc1 (stereo unspecified) do in these assays?
mHTT CaM bind: 54*; Pf apPOL block: -6

What do the screens show for `CCn1cc(CN2CCC(C(=O)NCc3ccc(OC)cc3)CC2)c2ccccc21`?
mHTT CaM bind: 2; Pf apPOL block: 0

How did O=C(CC1CCCC1)NCCOc1ccc(-c2ccco2)nn1 do in these assays?
mHTT CaM bind: 0; Pf apPOL block: -2

What do the screens show for `CCCCN(C)C(=O)CC1Sc2ncccc2N(CC(C)C)C1=O` (stereo unspecified)?
mHTT CaM bind: -5; Pf apPOL block: -4

How did CCc1cc(-c2onc(C)c2-c2ccc(OC)cc2)c(O)cc1OC do in these assays?
mHTT CaM bind: 20; Pf apPOL block: -3

Results for Cc1oc(C2CCN(C(=O)c3ccco3)CC2)nc1C(=O)N1CCSCC1 ?
mHTT CaM bind: -4; Pf apPOL block: 3

Results for CCCCOc1ccc(N2C(=O)CC(Nc3ccc(OC)cc3)C2=O)cc1 (stereo unspecified) ?
mHTT CaM bind: 1; Pf apPOL block: -1

How did Cn1ccc2c(N3CCCCCCC3)cc3c(c21)C1CCC3O1 (stereo unspecified) do in these assays?
mHTT CaM bind: 71*; Pf apPOL block: 0

Results for CNC(=O)c1c(N=Cc2ccccc2O)sc2c1CCCC2 ?
mHTT CaM bind: 61*; Pf apPOL block: 6

How did CC(=O)Nc1ccccc1C1(C)CC1 do in these assays?
mHTT CaM bind: -6; Pf apPOL block: -8

What do the screens show for `O=C(COc1ccc(Cl)cc1)Nc1nnc(Cc2cccs2)o1`?
mHTT CaM bind: 78*; Pf apPOL block: -64

What do the screens show for `Cc1cc(Cl)ccc1N(CC(=O)Nc1ccc(F)cc1)S(C)(=O)=O`?
mHTT CaM bind: -2; Pf apPOL block: -5

Results for CC1=C(C(=O)Nc2ccccc2)C(c2ccc(OCc3ccccc3)cc2)n2nnnc2N1 (stereo unspecified) ?
mHTT CaM bind: 62*; Pf apPOL block: -5

How did COCCCN1COc2ccc3c(=O)c(Oc4ccc(C(=O)OC)cc4)c(C(F)(F)F)oc3c2C1 do in these assays?
mHTT CaM bind: 1; Pf apPOL block: -2
